High-throughput results: PubChem BioAssay, National Center for Advancing Translational Sciences (NCATS)
In the library only some 14% were active in any assay of this set; here they are far more common.
4MU fluor: qHTS Assay for Spectroscopic Profiling in 4-MU Spectral Region | hit rate 11% among 59,000 | max dye-equivalent concentration, M | compound autofluorescence, 340/450 nm, 4-MU equivalents; hits give high values; in the data active means max dye-equivalent concentration above about 10 nM; inconclusive means mostly about 1.1 nM to 9.6 nM
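Compounds in 100 mM Tris, pH 8.0, incubated 15 min at room temperature, then fluorescence read at 340 nm excitation/450 nm emission. Signal converted to 4-MU dye-equivalent concentration using an on-plate six-point 4-MU standard curve.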
CRE-bla Fsk: Cell signaling CRE-BLA (Fsk stim) | CHO CRE-bla reporter (cAMP response element driving beta-lactamase), forskolin EC10, beta-lactamase ratio | Potency, µM (top dose mostly 38.2 µM), inactives show top-dose activity change, negative = inhibition, most hits filed as activators | hit rate 2.5% among 71,000 | AID 662, 2007; active means well fitted activation curve with a large enough effect in the signal ratio, with a control signal flat, not every such curve was filed as active; inconclusive means small, poorly fitted or top-dose-only effect, or effect the other way, or a change in a side signal; the % refers to the signal ratio; further: potency means the concentration at half of the fitted maximal effect; % of control where 0% means no effect
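Reporter-gene assay: CHO cells with beta-lactamase behind cAMP responsive elements, co-treated with compound and EC10 NKH 477 for 3 hours at 37 degrees Celsius. Activity came from the 460/530 nm CCF4 emission ratio.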
HSD17B inh: qHTS Assay for Inhibitors of HSD17B4, hydroxysteroid (17-beta) dehydrogenase 4. AID 893, 2007. Potency, µM (series often up to 57.1 µM), without a hit: at the highest dose activity change, negative = inhibition, actives largely listed as inhibitors. hit rate 7.6% among 75,000. recombinant HSD17B10, NADH fluorescence kinetic;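 further: the protocol describes HADH2 (HSD17B10) and not the HSD17B4 of the title; potency means the concentration at half of the fitted maximal effect; on the % scale 0 is the no-effect control and ±100 the full control effect; nearly all actives have a fitted effect of over 70% in size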
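Enzyme plus compound, 15 min room temperature; substrate mix added (NAD+ 1 mM, beta-hydroxybutyryl-CoA 90 uM final); plates read kinetically for NADH fluorescence. HADH2 was His-tagged, E. coli-derived, 20 nM.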
HADH2 inh: qHTS Assay for Inhibitors of HADH2 (Hydroxyacyl-Coenzyme A Dehydrogenase, Type II). 3-hydroxyacyl-CoA dehydrogenase type-2 (Homo sapiens), Q99714. recombinant HADH2, NADH fluorescence, beta-hydroxybutyryl-CoA. Potency, µM (titrated, usually from 57.1 µM), for the others: top-dose activity change, negative = inhibition, most hits filed as inhibitors. hit rate 3.4% among 73,000. AID 886, 2007; further: potency means the concentration at half of the fitted maximal effect; on the % scale 0 is the no-effect control and ±100 the full control effect; nearly all actives have a fitted effect of over 60% in size
Target sequence (Q99714 whole entry, looked up, one chain of several): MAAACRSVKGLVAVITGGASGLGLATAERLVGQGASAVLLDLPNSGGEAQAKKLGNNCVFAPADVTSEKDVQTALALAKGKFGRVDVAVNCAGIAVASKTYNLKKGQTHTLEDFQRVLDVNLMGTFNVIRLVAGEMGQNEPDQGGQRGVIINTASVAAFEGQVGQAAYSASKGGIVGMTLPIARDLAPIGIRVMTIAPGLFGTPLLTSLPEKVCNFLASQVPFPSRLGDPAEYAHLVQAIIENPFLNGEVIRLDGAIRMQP
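His-tagged recombinant enzyme from E. coli, 20 nM, preincubated 15 min RT with compound; reaction started with 1 mM NAD+ and 90 uM beta-hydroxybutyryl-CoA in 100 mM Tris-HCl pH 9.0. NADH fluorescence (ex 360/em 450) read over 4 min; last-minus-first difference.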
AID923: qHTS Assay for Allosteric/Competitive Inhibitors of Caspase-1: Spectroscopic Profiling in AFC Spectral Region | compound fluorescence, AFC spectral region (405/520 nm) | Potency, µM (titrated, usually from 57.5 µM), without a hit: at the top dose fluorescence increase, usual class: activators | hit rate 1.1% among 75,000 | AID 923, 2007; further: potency means the concentration at half of the fitted maximal effect; 0% is about no effect
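Compound autofluorescence profiled at 405 nm ex/520 nm em during kinetic caspase 1 run (50 nM enzyme, 5 uM Ac-WEHD-AFC, HEPES pH 7.5, 10 mM DTT). Titration up to 57 uM; baseline from regression intercept, normalized to AFC standard curve.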
A350 fluor: qHTS Assay for Spectroscopic Profiling in A350 Spectral Region; hit rate 11% among 59,000; Compound autofluorescence, 340/450 nm, Alexa 350 dye-equivalents; hits give high values; AID 590, 2007; max dye-equivalent concentration, M; in the data active means max dye-equivalent concentration above about 10 nM; inconclusive means mostly about 1.1 nM to 9.6 nM
The depositor's hits bear a star; i = inactive; ? = inconclusive; . = not tested or not shown; [ ] = remark or other dose. Unless noted, the call rests on the fitted dose curve; in most records, active means well fitted curve in the direction sought with a large enough effect; inconclusive means small, poorly fitted or top-dose-only effect, or another doubt; inactive means no such curve, though single readings can be large; an effect the other way counts as inactive or inconclusive.

SMILES | 4MU fluor | CRE-bla Fsk | HSD17B inh | HADH2 inh | AID923 | A350 fluor
O=c1n(-c2ccccc2)c(=O)n2n1CC[C@H]1/C(=N\OCc3ccccc3)[C@H]3O[C@@H]3[C@@H](O)[C@@H]12 | . | . | 5%[11.4 µM] | -8%[11.4 µM] | 0%[11.5 µM] | .
CCC(=O)N(Cc1cc2cc(OC)ccc2[nH]c1=O)c1cc(C)ccc1C | 1.7e-07M* | ? | 16µM* | -13% | 0% | 1.5e-07M*
Cn1c(=O)c2c(-c3ccccc3)n(CCCN3CCOCC3)cc2n(C)c1=O | ? | ? | -4% | ? | 0% | ?
O=C(CCC(=O)CCN1CCCCC1)CCN1CCCCC1 | 9.4e-07M* | . | . | . | . | 1.2e-06M*
N=C(N)SCCSC(=N)N | i | -5%[7.6 µM] | 13%[11.4 µM] | -10%[11.4 µM] | -4%[11.5 µM] | i
O=C(c1c[nH]c2ccc(S(=O)(=O)N3CCOCC3)cc2c1=O)N1CCN(c2ccccn2)CC1 | ? | -13% | 25µM* | -19% | -1% | ?
c1ccc2c(c1)nnn2-c1ncnc2sc3c(c12)CCCC3 | ? | ? | 25µM* | -8% | -2% | 1.6e-08M*
CS(=O)(=O)N1CCCC(C(=O)NCc2ccc(F)cc2Cl)C1 (stereo not given) | i | 10µM* | 2% | 3% | -1% | i
CCCCC1C(=O)N(c2ccccc2)N(c2ccc(O)cc2)C1=O (stereo not given) | . | . | -14% | . | -1% | .
O=C(O)CCc1ccc(-c2cccs2)n1CCC(=O)O | ? | -8% | 20µM* | ? | 6% | ?
CCCN1CC(CSC)C[C@H]2c3cccc4[nH]cc(c34)C[C@H]21 (stereo not given in full) | . | . | 4% | . | -2% | .
CCOc1ccc2[nH]c(=O)c(CN(Cc3ccco3)C(=O)c3cccc(F)c3)cc2c1 | 1.1e-07M* | 5% | 20µM* | -14% | -2% | 1.5e-07M*
c1cncc(-c2nc3cc(Cc4ccc5oc(-c6cccnc6)nc5c4)ccc3o2)c1 | i | 0% | -3% | 16% | 3% | i
CCCCCC(=O)Nc1ccc2oc(-c3cccnc3)nc2c1 | 1.6e-08M* | ? | 3.2µM* | 266% | 0% | 2.2e-08M*
Cc1nc(-n2nnc3ccccc32)c2c3c(sc2n1)CCCC3 | 2.5e-08M* | ? | 32µM* | 11% | 0% | 3.2e-08M*
O=C(CCn1c(=O)oc2ccccc21)Nc1ccccc1 | i | -3% | -6% | 10µM* | -1% | i
CC(C)C[C@@H](CC(=O)N[C@@H](CCC(=O)O)CC(=O)O)NC(=O)[C@@H]1CCCC[C@H]1NC(=O)C[C@H](CCCN)NC(=O)C[C@H](Cc1c[nH]c2ccccc12)NC(=O)[C@@H]1CCCC[C@H]1N | . | -15% | . | 15% | . | .
CC#C[C@@]1(O)CC[C@H]2[C@@H]3CCC4=CC(=O)CCC4=C3[C@H](c3ccc(N(C)C)cc3)C[C@]21C | i | 0%[17.1 µM] | -5%[25.6 µM] | 1%[25.6 µM] | -3%[25.7 µM] | i
CCCc1cc(C(N)=O)c(NC(=O)C2CCCO2)s1 (stereo not given) | 1.4e-08M* | 7% | 32µM* | 4µM* | 3% | 1.2e-08M*
C#CCCCO/N=C1/C[C@@H](O)[C@@H](O)[C@@H]2[C@@H]3C(=O)N(C4CCCCC4)C(=O)[C@H]3CC[C@H]12 | . | . | 0%[11.4 µM] | 2%[11.4 µM] | 6%[11.5 µM] | .
CCOC(=O)c1nn(-c2ccccc2)c(=O)c(C#N)c1C | 1.1e-08M* | 14% | -16% | 0% | 1% | 1e-08M*
COc1cccc(NS(=O)(=O)c2ccc3c(c2)n(C)c(=O)c(=O)n3C)c1 | i | -16% | -3% | -9% | 1% | i
OC[C@@H]1O[C@@H](O)[C@H](N=Cc2ccc3c(c2)OCO3)[C@@H](O)[C@@H]1O | i | 0%[7.6 µM] | -5%[11.4 µM] | 8%[11.4 µM] | 1%[11.5 µM] | i
COc1ccc(-c2coc3cc(OC(C)=O)cc(OC(C)=O)c3c2=O)cc1 | . | . | -3% | . | -2% | .
COc1ccc(OC)c(C(=O)CSc2nc3cccnc3n2C)c1 | 2.9e-08M* | ? | 1% | -23% | -1% | 1.1e-08M*
COc1ccc(OC)c(C(c2nnnn2CC2CCCO2)N2CCN(C3CCCC3)CC2)c1 (stereo not given) | i | -11% | -6% | 2% | 0% | i
